Rows were chosen to be rich in hits. Some 8.2% of all compounds tested hit in one or more screens of this group.
ELG1 DNA repair: qHTS screen for small molecules that inhibit ELG1-dependent DNA repair in human embryonic kidney (HEK293T) cells expressing luciferase-tagged ELG1. AID 504467, 2011. hit rate 2.3% among 330,000. Potency, µM (titrated, usually from 46.1 µM), for the others: at the top dose activity change, negative = inhibition, usual class: inhibitors. HEK293T ELG1-luciferase reporter, luminescence, 16 h; DNA damage induced by 5-fluorouridine; further: on the % scale 0 is the no-effect control and ±100 the full control effect; nearly all actives have a fitted effect of over 55% in size
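In this reporter screen, reduction of luminescence relative to DMSO vehicle indicated activity. Compounds and 5-fluorouridine were added together to 2,000 cells per well, incubated for 16 hr at 37 °C, then developed with ONE-Glo.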
KB-3-1 tox: qHTS assay for MDR1-selective chemotherapeutics: Primary screen using the parental adenocarcinoma cell KB-3-1; KB-3-1 viability, CellTiter-Glo ATP luminescence, 72 h; Potency, µM (highest dose often 46.1 µM), usual class: cytotoxic; hit rate 1.4% among 400,000; AID 1347075, 2019; further: on the % scale 0 is the no-effect control and ±100 the full control effect; nearly all actives have a fitted effect of over 60% in size
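Here the drug-naive KB-3-1 line serves as comparator for MDR sub-line selectivity; cells received compound titrations, 72 h at 37 °C, then CellTiter-Glo readout.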
SW480 rerep: A quantitative high throughput screen for small molecules that induce DNA re-replication in SW480 colon adenocarcinoma cells; AID 624297, 2012; hit rate 1.8% among 340,000; SW480 DNA re-replication, Hoechst DNA content imaging, 48 h; Potency, µM (titrated, usually from 46.1 µM), without a hit: at the highest dose re-replication activation, most hits filed as activators; further: % of control where 0% means no effect; nearly all actives have a fitted effect of over 55% in size
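250 cells/well; 23 nL cpd via pin tool; 48 hr, 37 C, 5% CO2; Hoechst 40 min; imager read of total nuclear intensity, ex 405/em 500-530 nm.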
KB-V1 MDR tox: qHTS assay for MDR1-selective chemotherapeutics: Primary screen using the drug-selected MDR subline cells KB-V1. KB-V1 MDR cells viability, CellTiter-Glo, 72 h. Potency, µM (series often up to 46.1 µM), hits mostly cytotoxic. hit rate 3.4% among 400,000; further: on the % scale 0 is the no-effect control and ±100 the full control effect; nearly all actives have a fitted effect of over 60% in size
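Cells of the MDR subline KB-V1 are plated, dosed with compound at multiple concentrations, and incubated 72 h at 37 degrees C; CellTiter-Glo is then added and luminescence read after 10 min.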
MCF10A rerep: A quantitative high throughput screen for small molecules that induce DNA re-replication in MCF 10a normal breast cells. MCF 10A DNA re-replication, Hoechst nuclear intensity, 48 h. Potency, µM (series often up to 46.1 µM), inactives show at the top dose activity, positive = re-replication, actives largely listed as activators. hit rate 2.9% among 350,000. AID 624296, 2012; further: % of control where 0% means no effect; nearly all actives have a fitted effect of over 50% in size
An asterisk follows results filed as active; ! = not active in a repeat. The call rests on the fitted dose curve; in most records, active means well fitted curve in the direction sought with a large enough effect; inconclusive means small, poorly fitted or top-dose-only effect, or another doubt; inactive means no such curve, though single readings can be large; an effect the other way counts as inactive or inconclusive. Potency means the concentration at half of the fitted maximal effect.

`Cn1cc(CN2CCN(c3ncccn3)CC2)c(-c2cccc(Cl)c2)n1` gave ELG1 DNA repair -26.6%, KB-3-1 tox inactive, SW480 rerep 6.1%, KB-V1 MDR tox inconclusive and MCF10A rerep 20.6µM*.
O=C1C=CC(=Nc2ccc(F)cc2)O1 was read as KB-3-1 tox inactive, SW480 rerep inconclusive, KB-V1 MDR tox inconclusive and MCF10A rerep 18.4µM*.
Screening O=C(NC1CC2CCCC(C1)N2S(=O)(=O)c1ccccc1)c1ccccc1 (centres undefined) returned ELG1 DNA repair inconclusive, KB-3-1 tox inactive, SW480 rerep -3.3%, KB-V1 MDR tox inconclusive and MCF10A rerep 2.3%.
CC(=O)c1cccc(NC(=O)NN2CCN(C)CC2)c1 was read as ELG1 DNA repair 2.0%, KB-3-1 tox inactive, SW480 rerep 5.8µM*, KB-V1 MDR tox inactive and MCF10A rerep -0.1%.
`CCN1/C(=C/C(C)=C/c2sc3ccccc3[n+]2CC)Sc2ccccc21` gave ELG1 DNA repair 1.83µM*, KB-3-1 tox 0.731µM*, SW480 rerep 29.8%, KB-V1 MDR tox 20.6µM*! and MCF10A rerep -7.2%.
Screening CCc1cccc(NC(=O)COC(=O)c2ccccc2OCc2ccccc2Br)c1 returned KB-3-1 tox inactive and KB-V1 MDR tox inactive.
For CCC(=O)N1CCc2cc(S(=O)(=O)CCC(=O)NCCc3ccccc3)ccc21 the results were ELG1 DNA repair 12.2%, KB-3-1 tox inactive, SW480 rerep -1.1%, KB-V1 MDR tox inactive and MCF10A rerep 23.7%.
`CCOc1ccc(Br)cc1C1=NN(C(C)=O)C(c2ccc([N+](=O)[O-])s2)O1` (centres undefined) gave ELG1 DNA repair 1.5%, KB-3-1 tox inconclusive, SW480 rerep 8.2µM*, KB-V1 MDR tox inactive and MCF10A rerep inconclusive.
Screening O=C(/C=C/c1cccc([N+](=O)[O-])c1)Nc1cccc(NC(=O)c2cccs2)c1 returned ELG1 DNA repair 18.4µM*, KB-3-1 tox inactive, SW480 rerep -4.4%, KB-V1 MDR tox inactive and MCF10A rerep 15.8%.
COCCCN1C(=O)C(CC(=O)NCCc2ccccn2)CC(C(=O)N(C(C)C)C(C)C)=C1C (centres undefined) was read as KB-3-1 tox inactive and KB-V1 MDR tox inactive.
For COc1ccc(C(=O)NN(C)c2nc(C(F)(F)F)nc3ccccc23)cc1 the results were ELG1 DNA repair inconclusive, KB-3-1 tox 0.82µM*, SW480 rerep inconclusive, KB-V1 MDR tox 0.731µM* and MCF10A rerep 0.0326µM*.
CN(C)CCCNc1c2c(nc3ccccc13)CCC2 was read as ELG1 DNA repair -3.4%, KB-3-1 tox inconclusive, SW480 rerep -12.6%, KB-V1 MDR tox inactive and MCF10A rerep 3.6%.
O=[N+]([O-])c1ccc(C(O)CN=Cc2ccc(O)cc2O)cc1 (centres undefined) was read as ELG1 DNA repair inconclusive, KB-3-1 tox inactive, SW480 rerep 9.8%, KB-V1 MDR tox inactive and MCF10A rerep 16.4µM*.
Screening O=C(O)C1=C[C@@H](C2CC2)C[C@@H](OCCCCO)O1 returned KB-3-1 tox inactive, SW480 rerep -10.6%, KB-V1 MDR tox inactive and MCF10A rerep 9.7%.
Cc1cc(=O)n2nc(N3CCC(C(=O)Nc4ccc(Br)cc4F)CC3)sc2n1 was read as KB-3-1 tox inactive and KB-V1 MDR tox inactive.
`C=C1C=C(C)n2ncc(C(=O)N(CCc3ccccc3)Cc3ccccc3)c2N1` gave KB-3-1 tox inactive and KB-V1 MDR tox inactive.
Screening Cc1c(/C=N/NC(=O)CNc2ccccc2)c2ccccn2c1C(=O)c1ccc(Cl)cc1 returned ELG1 DNA repair 23.1µM*, KB-3-1 tox inactive, SW480 rerep -18.0%, KB-V1 MDR tox 2.31µM* and MCF10A rerep 6.8%.
CCc1cc(Br)ccc1NC(=S)NCCc1ccccc1 was read as ELG1 DNA repair inconclusive, KB-3-1 tox inactive, SW480 rerep 11.3%, KB-V1 MDR tox inconclusive and MCF10A rerep 24.3%.
`O=C(Cc1ccc(S(=O)(=O)N2CCOCC2)s1)Nc1cc(C(F)(F)F)cc(C(F)(F)F)c1` gave ELG1 DNA repair 20.6µM*, KB-3-1 tox inconclusive, SW480 rerep inconclusive, KB-V1 MDR tox inactive and MCF10A rerep 20.6µM*.
CCOc1ccc(NC(=O)c2cc3ccccc3cc2O)cc1 was read as ELG1 DNA repair inconclusive, KB-3-1 tox inactive, SW480 rerep -15.2%, KB-V1 MDR tox inactive and MCF10A rerep 16.4µM*.
For CNc1ncnc2c1cnn2C1CCCCO1 (centres undefined) the results were KB-3-1 tox inactive, SW480 rerep -3.0%, KB-V1 MDR tox inactive and MCF10A rerep 0.1%.
Screening CN(C)c1ccc(N=Cc2cccc3ccccc23)cc1 returned KB-3-1 tox inactive and KB-V1 MDR tox inactive.
For CCOc1ccccc1N1CCN(Cc2cccc(OC)c2O)CC1 the results were ELG1 DNA repair 0.0%, KB-3-1 tox inactive, SW480 rerep -15.6%, KB-V1 MDR tox inconclusive and MCF10A rerep 21.6%.
Cc1nc2nc(NC(=O)c3ccc(C(C)(C)C)cc3)[nH]n2c(=O)c1Cc1ccccc1 was read as KB-3-1 tox inactive and KB-V1 MDR tox inactive.
COc1ccccc1CNC(=O)COc1cc2c(c3oc(=O)cc(C)c13)CCC(C)(C)O2 was read as ELG1 DNA repair inconclusive, KB-3-1 tox inactive, SW480 rerep inconclusive, KB-V1 MDR tox 16.4µM* and MCF10A rerep inconclusive.
Screening CCn1c(CN2CCN(C)CC2)nc2cc(NC(=O)c3ccc([N+](=O)[O-])cc3)ccc21 returned KB-3-1 tox inactive and KB-V1 MDR tox inconclusive.
Cc1csc(NC(=O)c2sc3nc(-c4cccs4)ccc3c2N)n1 was read as ELG1 DNA repair inconclusive, KB-3-1 tox inactive, SW480 rerep inconclusive, KB-V1 MDR tox 20.6µM* and MCF10A rerep 0.9%.

Source: PubChem BioAssay (National Center for Advancing Translational Sciences (NCATS))
